# Hit rate of the full screen: of about 190,000 compounds, about 790 (0.42%) were called active.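 The calls were made as follows: active = inhibition above a set limit, the median over all tested compounds plus 3 SD (cut at about 9.5% in these data); inconclusive = no clear call, values can overlap the other calls; inactive = the rest.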 What follows is part of a selection rich in actives, with near analogues and random picks from the rest.
# Test system: HMG-CoA reductase (Enterococcus faecalis, mvaE)
# Experiment: inhibitors of E. faecalis class II HMGR, primary screen, biochemical, Enterococcus faecalis (AID 1066);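 also: enzyme runs in reverse so mevalonate oxidation gives rising NADPH absorbance; 0% = complete reaction with DMSO and 100% = background rate lacking mevalonate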
# Details: purified E. faecalis HMGR, NADPH absorbance 340 nm kinetic; at 10 µM; hits give high values
row,SMILES,inhibition
1,CN(C)c1nc(N(C)C)nc(N(C#N)CCCl)n1,-6.92% (inactive)
2,O=C(O)CCn1cc(C=C2C(=O)NC(=S)NC2=O)c(-c2cccc(Br)c2)n1,1.54% (inactive)
3,CN(C)CCCN=Cc1c(O)n(Cc2ccco2)c(=O)[nH]c1=O,6.16% (inactive)
4,COc1ccc(CCn2c(O)c(C=NC3CC3)c(=O)[nH]c2=O)cc1OC,-3.24% (inactive)
5,COc1ccc(CCn2c(O)c(C=NCCCn3ccnc3)c(=O)[nH]c2=O)cc1OC,13.7% (active)
